{
  "source": "PubChem BioAssay (NCI)",
  "note": "This is part of a sample that, as a whole, favours compounds with a hit. Of some 83,000 tested, about 20% had one in any assay.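 Testing used 96-well plates and a 48-hour single-concentration exposure. Example: -40 means 40% of the starting cells died.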 A number with no mark means an inactive call. Calls of active or inactive are those of the source. The calls were made as follows: active = growth percent below 10; inactive = the rest.",
  "data": [
    {"test_system": "A549/ATCC NSCLC", "experiment": "NCI-60 one-dose screen, 48 h (100 = growth as untreated, 0 = no growth, -100 = all killed)", "details": "10 µM unless noted", "values": [
      {"smiles": "O=C(COc1ccc(NC(=O)Nc2ccc(Cl)c(Cl)c2)cc1)N=Nc1c(O)[nH]c2ccccc12", "growth": "-36.3% (active)"},
      {"smiles": "COc1ccc(-c2nnc3ccc(N/N=C/c4ccc(O)cc4)nn23)cc1", "growth": "58.5%"},
      {"smiles": "CCCSc1nc(NCCc2c[nH]c3ccccc23)c(C#N)c(-c2ccccc2)n1", "growth": "73.5%"},
      {"smiles": "CSc1ccc(C(=O)Nc2ccc3nnn(/C(C#N)=C/c4ccccn4)c3c2)cc1", "growth": "15%"},
      {"smiles": "CC(=O)OC[C@@]1(C)C2CC[C@]3(C)C(CC=C4C5CC(C)(C)CC[C@]5(C(=O)Nc5cccc(C)c5)CC[C@]43C)[C@@]2(C)C[C@@H](OC(C)=O)[C@@H]1OC(C)=O", "note": "(stereo partly drawn)", "growth": "40.7%"},
      {"smiles": "CN(C)c1ccnc(CNCCSC2(c3ccccc3)c3ccccc3C=Cc3ccccc32)c1", "growth": "0.815% (active)"},
      {"smiles": "Cn1cc(-c2nnc(N)nc2-c2c[nH]c3ccc(F)cc23)c2cccnc21", "growth": "47.6%"},
      {"smiles": "Clc1cccc(-c2ccc(OCCCN3CCN(c4ccncc4)CC3)cc2)c1", "growth": "-11.9% (active)"},
      {"smiles": "Cc1ccccc1[C@H]1C(C(=O)c2ccc(Cl)cc2)C2(N[C@@H]1c1ccccc1)C(=O)Nc1ccc(Br)cc12", "note": "(stereo partly drawn)", "growth": "2.73% (active)"},
      {"smiles": "CN(C)c1ccnc(CNCCSC2(c3ccc(C(F)(F)F)cc3)c3ccccc3C=Cc3ccccc32)c1", "growth": "2.72% (active)"},
      {"smiles": "O=C(c1ccc(OCCN2CCOCC2)cc1)C1[C@H](c2ccc(Cl)cc2)[C@@H](c2ccccc2)NC12C(=O)Nc1ccc(Cl)cc12", "note": "(stereo partly drawn)", "growth": "22.9%"},
      {"smiles": "COc1cc(CNC(=O)/C=C/c2ccc3c(c2)OCO3)ccc1OCc1cn(-c2ccc([N+](=O)[O-])cc2)nn1", "growth": "91.6%"},
      {"smiles": "CC(=O)Nc1ccc(-c2nc3cc(-c4ccc(O)cc4)ccc3n2C)cc1", "growth": "69.7%"},
      {"smiles": "Clc1cccc(Cl)c1/C=C/c1cc(/C=C/c2ccc(Br)cc2)c2ccccc2n1", "growth": "98.2%"},
      {"smiles": "COc1cc(OC)cc(-c2cc3ccc(N(C)C)cc3c(=O)[nH]2)c1", "growth": "24.4%"},
      {"smiles": "CNC(=O)c1cc(Oc2ccc3nc(NC(=O)Nc4cccc(OC(F)(F)F)c4)sc3c2)ccn1", "growth": "35.2%"},
      {"smiles": "N#Cc1c(-c2ccc(Br)cc2)nc2n[nH]c(-c3ccc(Br)cc3)c2c1-c1ccc(F)cc1", "growth": "99.7%"},
      {"smiles": "CCN1CCN(Cc2ccc(C(=O)Nc3cccc(C#Cc4cccc5[nH]nc(N)c45)c3)cc2C(F)(F)F)CC1", "growth": "-84.8% (active)"},
      {"smiles": "O=c1[nH]n(C(=S)N/N=C/c2ccccc2Cl)c(=O)c2ccccc12", "growth": "7.02% (active)"},
      {"smiles": "CC1(C)CC[C@]2(C(=O)Nc3ccccc3)CC[C@]3(C)C(=CCC4[C@@]5(C)C[C@@H](O)[C@H](O)[C@@](C)(CO)C5CC[C@]43C)C2C1", "note": "(stereo partly drawn)", "growth": "39.2%"},
      {"smiles": "Nc1nnc(-c2c[nH]c3ncc(Br)cc23)c(-c2c[nH]c3ccc(F)cc23)n1", "growth": "40.7%"},
      {"smiles": "COc1ccc(C(=O)/C=C/c2ccccc2Br)cc1S(N)(=O)=O", "growth": "-81.4% (active)"},
      {"smiles": "CSc1ccccc1NC(=O)c1ccc2nn(/C(C#N)=C/c3ccccn3)nc2c1", "growth": "0.0722% (active)"},
      {"smiles": "O=C(N=Nc1c(O)[nH]c2ccc(Cl)cc12)c1ccc2nc(-c3ccccc3)[nH]c2c1", "growth": "94.3%"},
      {"smiles": "CC(=O)Oc1ccccc1C(=O)[Se]C(=NC1CCCCC1)NC1CCCCC1", "growth": "0.226% (active)"},
      {"smiles": "CSc1ccc(NC(=O)c2ccc3nnn(/C(C#N)=C/c4ccccn4)c3c2)cc1", "growth": "-52.5% (active)"},
      {"smiles": "COc1ccc(C(=O)/C=C/c2cccnc2)cc1S(N)(=O)=O", "growth": "42.7%"},
      {"smiles": "Cc1ccc([C@H]2C(C(=O)c3ccc(Cl)cc3)C3(N[C@@H]2c2ccccc2)C(=O)Nc2ccccc23)cc1", "note": "(stereo partly drawn)", "growth": "25.9%"},
      {"smiles": "CN(C)CCCNC(=O)c1cc(NC(=O)c2cc(NC(=O)c3ccc(C#Cc4ccccc4)cc3)cn2C)cn1C", "growth": "-14.8% (active)"},
      {"smiles": "COc1ccc(C(=O)/C=C/c2cccc3ccccc23)cc1S(N)(=O)=O", "growth": "7.01% (active)"},
      {"smiles": "COc1ccc(NC(=O)c2sc3nc(C(C)C)ccc3c2N)cc1", "growth": "59.2%"},
      {"smiles": "COc1ccc([C@H](C)Nc2nc(Cl)nc3ccccc23)cc1", "growth": "70.2%"},
      {"smiles": "COc1cc2oc(-c3cccc(NC(=O)[C@H](Cc4ccccc4)NC(=O)OC(C)(C)C)c3)cc(=O)c2c(OC)c1OC", "growth": "24.7%"},
      {"smiles": "Cc1ccc(C(=O)CSc2nc3ccc(F)cc3c(=O)n2-c2ccc(Cl)cc2)cc1", "growth": "60.9%"},
      {"smiles": "CC(C)Sc1nc(NCCc2c[nH]c3ccccc23)c(C#N)c(-c2ccc(F)cc2)n1", "growth": "51.4%"},
      {"smiles": "OCNc1ccc(-n2cnc3cc(-c4ccc(O)cc4)ccc32)cc1C(F)(F)F", "growth": "22.4%"},
      {"smiles": "Cc1cc2nc3c4ccccc4n(CCNCCN(C)C)c3nc2cc1C", "growth": "20.4%"},
      {"smiles": "COc1ccc2c(c1)C(=N/N=C(\\C)c1ccc(OC)c(S(N)(=O)=O)c1)C(=O)N2", "growth": "94%"}
    ]}
  ]
}
